The values that follow come from PubChem BioAssay (EPA / NIEHS).

Records with an inconclusive call do not appear. Some structures have more than one record in an assay (separate samples or runs), and their calls can disagree. The source made the active and inactive calls. How the source made its calls, unless noted: active means hit-call score of the fitted dose curve at least 0.9, where 1 is the maximum; inactive means score below 0.9.

Assay [1] in a line: CCTE_Shafer_MEA_dev_AB: CCTE's Alamar Blue Assay for Cytotoxicity in the Neural Network Formation Assay, Shafer Lab (AID 2284083; active means hit-call score of the fitted dose curve at least 0.9, where 1 is the maximum;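 further: resazurin reduction fluorescence as viability of cultured neurons; twelve days of exposure from plating with re-dosing on DIV 5 and 9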). The gist of the method:
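Rat cortical primary cultures, 1.5 x 10^5 cells/well on MEA; continuous compound exposure over 12 days of network development, re-dosed with full medium change DIV 5 and 9. Alamar Blue fluorescence; loss of signal = cytotoxicity vs DMSO baseline.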
For orientation: Resazurin is reduced to fluorescent resorufin, in cell work by metabolically active cells.

Assay [2] can be described thus: CCTE_Shafer_MEA_dev_mutual_information_norm: CCTE's Neural Network Formation Assay for Mutual Information Normalization, Shafer Lab (AID 2284091).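 On AC50: mutual information between electrodes summarised as area under curve across four recording days; potency is for a decrease in mutual information relative to DMSO.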 In outline:
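Primary rat cortical neurons on PEI-coated 48-well MEA plates, 1.5 x 10^5 cells/well, exposed from day 0 through day 12 with re-dosing at DIV 5 and 9. Mutual information between electrodes recorded days 5, 7, 9, 12; trapezoidal AUC, loss-of-signal fit versus DMSO.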

Assay [3] in a line: CCTE_Shafer_MEA_dev_correlation_coefficient_mean: CCTE's Neural Network Formation Assay for Mean Correlation Coefficient, Shafer Lab (AID 2284093).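 On AC50: well mean pairwise spike train correlation integrated as AUC over recording days 5 to 12; potency fitted for loss of correlation relative to DMSO vehicle wells.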 The gist of the method: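 Rat cortical cultures, 1.5 x 10^5 cells/well, dosed from day 0 for 12 days. Spontaneous spikes recorded DIV 5/7/9/12; electrode-pair correlation coefficients averaged, AUC taken. Fit in loss direction vs DMSO.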

The nature of assay [4]: UKN4_HCS_LUHMES_neurite_outgrowth: University of Konstanz (UKN) Leist Lab Neurite Outgrowth Assay in human LUHMES cells (UKN4) (AID 2284206). To be noted: actives raise or lower the signal. The gist of the method: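 LUHMES neuronal precursors differentiated 2 days, replated without cAMP/GDNF, then exposed to chemicals for 24 h. Neurite area imaged by high-content microscopy after calcein-AM staining; Hoechst H-33342 marks viability. Bidirectional fit versus DMSO.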

Assay [5] is described as follows: IUF_NPC1b_proliferation_BrdU_72hr: Leibniz Research Institute for Environmental Medicine (IUF) 72-hour Neural Progenitor Cell Bromodeoxyuridine (BrdU) Proliferation Assay (NPC1b) (AID 2284207). The gist of the method:
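BrdU luminescence ELISA quantified DNA synthesis over the last 16 h of a 72 h exposure, fitted against DMSO. Primary hNPC spheres from gestational week 16-19 cortex grown with EGF/FGF at 37C, pH 7.2-7.6.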

Assay [6] is described as follows: IUF_NPC1a_proliferation_area_72hr: Leibniz Research Institute for Environmental Medicine (IUF) 72-hour Neural Progenitor Cell Proliferation Area Assay (NPC1a) (AID 2284208). The gist of the method: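 Proliferation is scored as sphere area gain in primary human fetal neural progenitors treated for 72 h in EGF/FGF-containing medium. Viability, LDH and BrdU readouts come from the same wells.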

Assay [7] is described as follows: IUF_NPC1_viability_72hr: Viability Assessment at 72 hours in the Leibniz Research Institute for Environmental Medicine (IUF) Neural Progenitor Cell Proliferation Assay (NPC1) (AID 2284209). The gist of the method: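 Human fetal-cortex neural progenitor spheres (0.25–0.35 mm, one per well) grown in EGF/FGF proliferation medium at 37C, pH 7.2-7.6, exposed 72 h without renewal; viability read as alamar blue resazurin-to-resorufin fluorescence relative to DMSO.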

Assay [8] can be described thus: CCTE_Mundy_HCI_Cortical_Synap_Neur_Matur_NeuriteSpotCountPerNeuriteLength: CCTE's Synaptogenesis and Neurite Maturation Assay in rat cortical cells for Neurite Spot Count per Neurite Length, Mundy Lab (AID 2284210). In outline:
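Rat primary cortical cultures, AraC added at DIV 5 to suppress glia; chemical exposure from DIV 7 to DIV 12. Fixed cells stained for MAP2 and synaptophysin plus Hoechst; synaptophysin puncta per neurite length quantified by high-content imaging, relative to DMSO.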

Assay [9] can be described thus: CCTE_Mundy_HCI_Cortical_Synap_Neur_Matur_BPCount: CCTE's Synaptogenesis and Neurite Maturation Assay in rat cortical cells for Branch Point Count, Mundy Lab (AID 2284211). In outline: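 Branch point number is quantified by automated imaging of fluorescently labelled neurites and synapses in rat primary cortical neurons exposed from DIV 7 to DIV 12. Activity is analysed relative to DMSO negative control.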

The nature of assay [10]: CCTE_Mundy_HCI_Cortical_NOG_NeuriteCount: CCTE's Neurite Outgrowth Assay in rat cortical cells for Neurite Count, Mundy Lab (AID 2284212).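 Further: cells fixed about two days after chemical exposure began.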 The gist of the method:
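Neurite number per cell from high-content imaging of betaIII-tubulin immunostaining, with Hoechst nuclear counterstain.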

Assay [11] can be described thus: CCTE_Mundy_HCI_Cortical_NOG_NeuriteLength: CCTE's Neurite Outgrowth Assay in rat cortical cells for Neurite Length, Mundy Lab (AID 2284213).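 On AC50: neurites imaged about 48 to 50 h after chemical exposure began.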 In outline: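 Neurite length was read by high-content imaging of βIII-tubulin-labelled neurites in rat primary cortical cultures. Activity was fitted relative to DMSO.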
A short description of assay [12]: CCTE_Mundy_HCI_Cortical_Synap_Neur_Matur_NeuriteLength: CCTE's Synaptogenesis and Neurite Maturation Assay in rat cortical cells for Neurite Length, Mundy Lab (AID 2284214). The gist of the method: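 Rat primary cortical cells were plated, treated with AraC at DIV 5 to arrest glial growth, then chemical-dosed with media change at DIV 7 through DIV 12. Fixed cells stained for MAP2, synaptophysin and Hoechst; neurite length quantified by high-content imaging.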

Assay [13] can be described thus: CCTE_Mundy_HCI_Cortical_Synap_Neur_Matur_SynapseCount: CCTE's Synaptogenesis and Neurite Maturation Assay in rat cortical cells for Synapse Count, Mundy Lab (AID 2284218). The gist of the method:
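Rat primary cortical cells in 96-well plates received AraC at DIV 5 and were dosed with chemicals at DIV 7 with media change, through DIV 12 (288.33 h). Synapses per neuron counted by high-content imaging of MAP2/synaptophysin/Hoechst staining, versus DMSO baseline.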

The nature of assay [14]: CCTE_Mundy_HCI_Cortical_Synap_Neur_Matur_NeuriteCount: CCTE's Synaptogenesis and Neurite Maturation Assay in rat cortical cells for Neurite Count, Mundy Lab (AID 2284222).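 On outcome: exposure from day 7 to day 12 in vitro with readout at day 12.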 In outline:
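Primary rat cortical cells were plated, treated with AraC at DIV 5, then exposed to chemicals from DIV 7 through DIV 12. After fixation and immunostaining for MAP2 and synaptophysin, imaging quantified neurites, with DMSO as the negative control.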

The nature of assay [15]: CCTE_Mundy_HCI_Cortical_Synap_Neur_Matur_CellBodySpotCount: CCTE's Synaptogenesis and Neurite Maturation Assay in rat cortical cells for Cell Body Spot Count, Mundy Lab (AID 2284223). The gist of the method:
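Synapse number at neuronal cell bodies was quantified as synaptophysin puncta per neuron in rat cortical cultures exposed from DIV 7 to DIV 12. Values were normalised to DMSO.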

A word on the AC50: it is the concentration at which the activity in the assay is half-maximal. Turning to `N#Cc1nn(-c2c(Cl)cc(C(F)(F)F)cc2Cl)c(N)c1S(=O)C(F)(F)F` (configuration not stated), the compound was called inactive in [1], in [2], in assay [3], in assay [5], in assay [6] and in assay [7]. The outcome in assay [9], in assay [10], in assay [11], in assay [12], in [14] and in [15] was inactive. In addition, the AC50 in assay [4] is 16.1 µM (active); in assay [8] it was 15 µM (active); in assay [13], 3.22 µM (active).
In the case of `CC(C)(C)c1ccc(CSc2cnn(C(C)(C)C)c(=O)c2Cl)cc1`, the AC50 in assay [1] is 0.0115 µM (active); in [2], 0.00153 µM (active); in [3], 0.00177 µM (active); in assay [5] it was 0.0138 µM (active); in assay [6] it was 0.0126 µM (active); in assay [8], 0.000994 µM (active). For the same compound, the AC50 was 0.000559 µM (active) in assay [9]; 0.00768 µM (active) in assay [10]; 0.00479 µM (active) in assay [11]; 0.000626 µM (active) in assay [12]; 0.000602 µM (active) in [13]; 0.00118 µM (active) in assay [14]. For the same compound, the AC50 in assay [15] was 0.00106 µM (active). Further, in assay [7], the compound was called inactive.
As for `COc1ccc(C(c2ccc(OC)cc2)C(Cl)(Cl)Cl)cc1`, the AC50 in assay [1] is 12.2 µM (active); in [2] it was 1.97 µM (active); in [3], 2.95 µM (active).
As for `CCCCNC(=O)n1c(NC(=O)OC)nc2ccccc21`, the compound was called inactive in [1], in assay [2], in assay [8], in assay [10], in assay [13] and in assay [14]. Also, in assay [15], the call was inactive. For the same compound, the AC50 was 15 µM (active) in assay [3]; 7.73 µM (active) in [4]; 15 µM (active) in assay [9]; 11.1 µM (active) in [11]; 15 µM (active) in assay [12].
`C=CCC1=C(C)C(OC(=O)C2C(C=C(C)C)C2(C)C)CC1=O` (configuration not stated): the AC50 in assay [1] is 22.8 µM (active); in assay [2] it was 0.917 µM (active); in assay [3], 4.1 µM (active); in assay [4], 9.08 µM (active). Further, the call in assay [1], in assay [2], in assay [3], in [8], in assay [9] and in [10] was inactive. The outcome in assay [11], in assay [12], in assay [13], in assay [14] and in assay [15] was inactive.
Consider `COP(=S)(OC)Oc1nc(Cl)c(Cl)cc1Cl`, for which the compound was called inactive in [1], in [2], in [3], in assay [5], in assay [6] and in assay [7]. Besides, the call in assay [15] was inactive. The AC50 in assay [9] is 24.8 µM (active); in assay [10] it was 25.9 µM (active); in assay [11] it was 23.1 µM (active); in assay [12], 25.9 µM (active); in [13], 22.4 µM (active); in assay [14] it was 27.9 µM (active).
